Assay outcomes: PubChem, several laboratories
CYP2C9 inhib: human CYP2C9 inhibition; 96,000 tested, 20% active; inhibition, % at 5 µM; CYP2C9 Supersomes, luciferin-H conversion, luminescence; P11712;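 active = blocking of liver enzyme CYP2C9 beyond about 50% at 5 µM, limit read from the data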
EphB4 ephrin blk: antagonists of human EphB4-ephrin-B2 interaction. AID 720. inhibition, % at 7 µM. 97,000 tested, 0.15% active. EphB4 LBD / TNYL-RAW-Alexa532 peptide, fluorescence polarization. P54760;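 active = inhibition above the screen-wide mean inhibition plus 3 SD, cut at about 15% in these data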;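 note: 0% = DMSO wells and 100% = excess unlabeled TNYL-RAW peptide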
CYP2C19 activ: activators of human cytochrome P450 2C19 | P33261 | recombinant CYP2C19, luciferin-H EGE luminescence; hits give high values; 0 = fully inhibited enzyme, 1 = untreated enzyme | activation factor at 5 µM | 96,000 tested, under 10 active | AID 1025;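 active = activation factor of at least 2 at 5 µM in the primary screen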;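 note: 0 = wells with 2.5 mM tranylcypromine and 1 = vehicle-only wells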
Target sequence (P33261 whole entry, looked up): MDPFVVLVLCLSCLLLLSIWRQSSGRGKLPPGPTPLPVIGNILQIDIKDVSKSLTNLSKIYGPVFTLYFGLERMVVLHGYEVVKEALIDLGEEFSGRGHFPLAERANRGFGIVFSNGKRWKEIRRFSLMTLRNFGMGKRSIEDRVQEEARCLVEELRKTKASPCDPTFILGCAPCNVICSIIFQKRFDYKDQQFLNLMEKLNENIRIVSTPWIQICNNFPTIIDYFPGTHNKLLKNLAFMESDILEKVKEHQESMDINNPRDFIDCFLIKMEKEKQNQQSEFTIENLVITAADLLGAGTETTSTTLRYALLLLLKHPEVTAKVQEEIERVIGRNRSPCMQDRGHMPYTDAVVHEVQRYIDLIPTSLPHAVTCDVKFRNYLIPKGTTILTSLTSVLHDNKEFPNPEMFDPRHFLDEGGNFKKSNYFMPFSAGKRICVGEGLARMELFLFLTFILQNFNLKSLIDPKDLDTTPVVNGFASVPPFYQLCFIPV
CYP2C19 inhib: blocks human cytochrome P450 2C19 | P33261 | CYP2C19 Supersomes, luciferin-H EGE luminescence, 30 min | inhibition, % at 5 µM | 96,000 tested, 21% active;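 active = CYP2C19 inhibition above a set limit at 5 µM in the primary screen, cut at about 50% in these data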;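 note: plate controls were negative control wells for no effect and 2.5 mM tranylcypromine positive control for full effect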
CYP2C9 act: activators of human CYP2C9. recombinant CYP2C9, luciferin-H conversion, luminescence; hits give high values; factor 1 = untreated enzyme, 0 = blocked. activation factor at 5 µM. 96,000 tested, 1.4% active;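 active = activation factor of 2 or more for CYP2C9 at a 5 µM dose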;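 note: 0 = sulfaphenazole-blocked wells and 1 = vehicle-only wells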
Starred values were filed as active, the others as inactive; nt = no result given. A selection: hits, their analogues and other compounds. The true share with any hit is near 27%.

SMILES	CYP2C9 inhib	EphB4 ephrin blk	CYP2C19 activ	CYP2C19 inhib	CYP2C9 act
O=C(COc1ccc(Cl)cc1)NNC(=O)c1ccccn1	-7.7	-3.5	1	-2.8	1.1
CC1CN(S(=O)(=O)c2ccc(NC(=O)CCN3C(=O)c4ccccc4C3=O)cc2)CC(C)O1 (stereo not drawn)	57.3*	-3.4	1	0.6	0.4
CCC1=C(OC(=O)c2ccccc2)C(C)(C)C(c2ccccc2)OC1=O (stereo not drawn)	16.0	-1.0	0.9	7.6	0.8
COc1ccc(S(=O)(=O)NCc2ccco2)cc1-c1nnc2c3ccccc3c(C)nn12	14.3	0.1	0.9	14.2	0.9
Cc1ccc(-c2noc(COc3ccc4c(c3)OCO4)n2)cc1	nt	5.1	nt	nt	nt
Cc1ccccc1Cc1c(C)nc2nc(SCC(=O)NCc3ccco3)nn2c1C	66.1*	0.7	0.7	28.3	0.3
Cc1ccc(N=C2NC(=O)CS2)c(C)c1	12.5	4.3	0.8	18.0	0.9
CCOC(=O)CC(=O)CSc1nc2ccccc2c(=O)n1-c1ccc(C(=O)NCCOC)cc1	77.6*	-4.8	0.3	74.0*	0.2
Cc1ccc(C(=O)OC2CCN(c3ccc([N+](=O)[O-])cc3)CC2)cc1	5.6	-1.7	1	3.8	0.9
CCOC(=O)CCCNC(=O)CCNC(=O)c1ccc(OCC)cc1	0.7	4.4	0.9	8.2	1
CCOC(=O)C1CCN(C(=O)c2cc(OCC)c(OCC)c(OCC)c2)CC1	31.7	3.0	0.8	22.1	0.7
COc1cc(C2C(C#N)=C(N)Oc3cc(C)oc(=O)c32)ccc1OC(=O)N1CCOCC1 (stereo not drawn)	23.9	nt	1.1	-6.6	0.8
CS(=O)(=O)N(CC(=O)Nc1ccc2c(c1)OCCO2)c1ccc2c(c1)OCO2	57.6*	1.3	0.1	87.8*	0.4
O=C(NCc1ccccc1)c1ccc(-c2ccc(F)cc2)o1	55.5*	-1.7	0.5	54.9*	0.4
O=C(CSc1nc(-c2ccco2)cc(C(F)(F)F)n1)NCCc1ccccc1	30.4	14.0	0.8	15.7	0.7
Cc1nn(C)c(C)c1S(=O)(=O)N1CCC(C(=O)NC(C)c2ccccc2)CC1 (stereo not drawn)	-3.8	nt	0.9	7.8	1
Cc1cc(NC(=O)c2ccccc2Cl)c(C(C)C)cc1O	-209.5	-5.2	0.3	65.1*	3.1*
Cc1ccc(-c2csc(NC(=O)CSC3=NCCS3)n2)cc1	nt	-3.1	nt	nt	nt
Cc1cccc(NC(=O)CCCN2C(=O)c3ccccc3C2=O)n1	26.5	-6.3	0.8	16.4	0.7
Cc1ccc(S(=O)(=O)N(CCC(=O)O)Cc2ccc(Cl)cc2)cc1	53.7*	1.5	0.6	36.9	0.5
CCn1c(=O)cc(SCC(=O)NCC2CCCO2)c2ccccc21 (stereo not drawn)	-275.4	-5.6	0.9	13.1	3.8*
CC(C)Sc1nc2c(c(=O)n(C)c(=O)n2C)n1C	17.7	-11.2	0.2	78.3*	0.8
O=C(c1cccc(C(=O)N2CCN(c3ccccc3F)CC2)c1)N1CCN(c2ccccc2F)CC1	66.9*	nt	0.2	81.7*	0.3
COc1ccc(C(=O)NNC(=O)CN2CCC(n3nnc4cc(C(F)(F)F)ccc43)CC2)cc1	21.0	4.8	1	3.6	0.8
c1ccc(OCc2nn3c(-c4ccccn4)nnc3s2)cc1	29.4	1.1	0.6	43.5	0.7
SMILES	CYP2C9 inhib	EphB4 ephrin blk	CYP2C19 activ	CYP2C19 inhib	CYP2C9 act
O=C(Nn1c(Cc2cccs2)nc2ccccc2c1=O)c1cccs1	79.6*	nt	0.2	83.6*	0.2
Cc1cccc(C2=N/C(=C\c3cccnc3)C(=O)O2)c1	-16.2	-2.7	0.9	7.9	1.2
C=CCSC(=C(C#N)C#N)c1cc2c([nH]1)CCCC2	63.1*	3.3	0.6	41.5	0.4
CN=C(Nc1ccc(C(=O)OC)cc1)SC1CC(=O)N(c2ccccc2F)C1=O (stereo not drawn)	48.6	-4.5	0.8	16.5	0.5
O=C1C(Cl)=C(N2CCOCC2)C(=O)N1c1cccc(Cl)c1	43.8	-5.8	0.1	85.2*	0.6
Cc1nnc(NC(=O)CSCc2ccccc2)s1	13.4	1.1	1	2.4	0.9
Cc1cc(/C=N/n2cnnc2)c(C)n1-c1ccc(Cl)cc1Cl	94.0*	-2.2	0	99.2*	0.1
CCCOc1ccc(S(=O)(=O)NCCN2CCOCC2)c2ccccc12	44.5	-0.1	0	98.8*	0.6
O=C(c1cn(-c2ccccc2)nc1-c1ccc(F)cc1)N1CCOCC1	32.3	nt	0.8	16.5	0.7
COc1ccc(OC)c(NC(=O)NC2(C(F)(F)F)Oc3ccccc3O2)c1	34.2	-6.4	0.6	38.4	0.7
